Records with an inconclusive call do not appear. Calls of active or inactive are those of the source. Calls come from the whole dose curve; as a rule, active = well fitted activation curve with a large enough effect in the repeat runs; inconclusive = weak or mixed curves; inactive = flat fitted curve, though single readings scatter.
Assay: A CellTox Green Cytotoxicity Assay to monitor cytotoxicity in HEK293 cells - 16 hour (AID 1224888); note: nearly all actives have a fitted effect of over 35% in size
Settings: CellTox Green fluorescence; series mostly up to 76.8 µM; activity change: at the top concentration
Source text: National Center for Advancing Translational Sciences [NCATS]
NIH Chemical Genomics Center [NCGC]
U.S. Environmental Protection Agency [EPA]
National Institutes of Environmental Health Sciences [NIEHS]
National Toxicology Program [NTP]
Cell-based models are critical for drug discovery. Determining the natural cytotoxic effects resulting from test compounds is an essential research activity. A CellTox Green Cytotoxicity Assay to monitor cytotoxicity in real time of continues cell culture during 40 hours of the compound treatment was used to screen Tox21 10K library compounds in Hek293 cells. CellTox Green Cytotoxicity Assay is a nonlytic, homogeneous, biofluorescent method to measure cytotoxicity in cell culture after experimental manipulation. The assay system uses a proprietary asymmetric cyanine dye that is excluded from viable cells but preferentially stains the dead cell's DNA. […] Viable cells produce no appreciable increases in fluorescence. Therefore, the fluorescence signal produced by the binding interaction with dead cell DNA is proportional to cytotoxicity.
The mixture of Hek293 cell suspension and reagents were dispensed at 600cells/6 ul/well in 1536-well tissue culture treated black solid bottom plates using a Multidrop dispenser. After the assay plates were incubated at a 37 C/5% CO2 incubator for 5 hours, 23 nL of compounds dissolved in DMSO, positive and negative controls was transferred to the assay plate by a pintool work station. The plates were incubated at 37 C for 40 hours. The fluorescence intensity were measured at 0h, 8h, 16h, 24h, 32h and 40h time points using ViewLux plate reader during compound treatment.
% is set by controls: 0 for no effect and ±100 for the full control effect.

Q: With `COP(=S)(OC)Oc1cc(Cl)c(I)cc1Cl` as the compound, how does the “activity change” value read?
A: -4.77% (inactive)

Q: With `Cn1cc[n+](C)c1` (tested in a mixture with another compound) as the compound, how does the “activity change” value read?
A: -14% (inactive)

Q: For `COc1cc(CC(C)N)cc2c1OCO2` (stereo not given), which “activity change” value is on record?
A: -3.48% (inactive)

Q: For `C[N+](C)(C)CCCl`, which “activity change” value is on record?
A: -0.282% (inactive)

Q: Which “activity change” value does the source give for `COC(=O)C(Cl)C(=O)OC` here?
A: -1.15% [at 35.3 µM, hits give high values] (inactive)

Q: For `CCOC(=O)CBr`, which “activity change” value is on record?
A: 4.94% (inactive)

Q: Which “activity change” value does the source give for `CN1[C@@H]2CC[C@H]1CC(OC(=O)c1cc(Cl)cc(Cl)c1)C2` (stereo not given in full) here?
A: 9.75% [at 35.3 µM, hits give high values] (inactive)

Q: Which “activity change” value does the source give for `CCCCC(CC)COP(=O)(Oc1ccccc1)Oc1ccccc1` (stereo not given) here?
A: -0.69% (inactive)

Q: With `CCn1cc[n+](C)c1` as the compound, how does the Potency read?
A: inactive

Q: For `C=CCCl`, which “activity change” value is on record?
A: 1.76% (inactive)

Q: Which “activity change” value does the source give for `CCC(COC(=O)c1cc(OC)c(OC)c(OC)c1)(c1ccccc1)N(C)C` (stereo not given) here?
A: 3.2% [at 35.3 µM, hits give high values] (inactive)

Q: With `CC(C)(CCl)C(=O)Cl` as the compound, how does the “activity change” value read?
A: -11.7% (inactive)

Q: Which Potency does the source give for `CCOP(=O)(OCC)Oc1ccc([N+](=O)[O-])cc1` here?
A: inactive

Q: For `Clc1ccc(C2(Cn3cncn3)CC(Br)CO2)c(Cl)c1` (stereo not given), which “activity change” value is on record?
A: 5.72% (inactive)

Q: With `COC(=O)C(Br)CBr` (stereo not given) as the compound, how does the “activity change” value read?
A: -2.4% (inactive)

Q: With `CC(=O)C(C)(C)C` as the compound, how does the “activity change” value read?
A: -0.225% (inactive)

Q: Which “activity change” value does the source give for `Sc1ccccc1Cl` here?
A: -17.6% [at 35.3 µM, hits give high values] (inactive)

Q: With `C=CC(=O)OC(C)(C)C` as the compound, how does the “activity change” value read?
A: -12.5% (inactive)

Q: For `CC1Sc2c(C(=O)O)c(=O)c3cc(F)c(N4CCNCC4)cc3n21` (stereo not given), which “activity change” value is on record?
A: -1.2% [at 35.3 µM, hits give high values] (inactive)

Q: With `CCCCOC(=O)c1ccccc1C(=O)OCc1ccccc1` as the compound, how does the Potency read?
A: inactive

Q: With `Nc1nc(N)nc(N)n1` as the compound, how does the “activity change” value read?
A: 2.52% (inactive)

Q: For `COP(=O)(OC)O/C(=C/Cl)c1cc(Cl)c(Cl)cc1Cl`, which “activity change” value is on record?
A: 11.1% (inactive)

Q: With `NNC(=O)c1cccnc1` as the compound, how does the “activity change” value read?
A: 1.32% (inactive)

Q: With `ClCc1cccc(Cl)c1` as the compound, how does the “activity change” value read?
A: 3.76% [at 35.3 µM, hits give high values] (inactive)

Q: Which “activity change” value does the source give for `O=Cc1ccc2c(c1)OCO2` here?
A: 0.377% (inactive)

Q: Which “activity change” value does the source give for `CCCN(CC1CC1)c1c([N+](=O)[O-])cc(C(F)(F)F)cc1[N+](=O)[O-]` here?
A: 15.6% (inactive)

Q: For `O=C1CN=C(c2ccccc2)c2cc(Cl)ccc2N1CC1CC1`, which “activity change” value is on record?
A: 16.6% (inactive)

Q: Which “activity change” value does the source give for `CC[C@H]1C[C@H]2[C@@H]3CCC4=CC(=O)CC[C@@H]4[C@H]3CC[C@]2(C)[C@H]1O` here?
A: -0.907% [at 35.3 µM, hits give high values] (inactive)

Q: With `N#CCC#N` as the compound, how does the “activity change” value read?
A: 6.01% (inactive)

Q: With `C/C=C/C=O` as the compound, how does the “activity change” value read?
A: -1.27% (inactive)

Q: For `NC(=O)C(Cl)(Cl)Cl`, which “activity change” value is on record?
A: 10.7% (inactive)

Q: Which “activity change” value does the source give for `Clc1cc(Cl)c(Cl)c(Cl)c1` here?
A: 1.42% (inactive)

Q: Which “activity change” value does the source give for `COC(=O)c1cncn1C(C)c1ccccc1` (stereo not given) here?
A: 6.44% [at 35.3 µM, hits give high values] (inactive)

Q: For `O=C(O)C(F)(F)C(F)(F)C(F)(F)C(F)(F)C(F)(F)C(F)(F)C(F)(F)C(F)(F)C(F)(F)C(F)(F)F`, which “activity change” value is on record?
A: -5.88% (inactive)

Q: For `CC/C(=N\OC/C=C/Cl)C1=C(O)CC(C2CCOCC2)CC1=O` (stereo not given), which “activity change” value is on record?
A: -0.335% (inactive)

Q: With `CC(=O)[C@H]1CC[C@H]2[C@@H]3CC[C@H]4C[C@](C)(O)CC[C@]4(C)[C@H]3CC[C@]12C` as the compound, how does the “activity change” value read?
A: 1.05% [at 35.3 µM, hits give high values] (inactive)

Q: With `O=C1c2ccccc2C(=O)C1C(=O)C(c1ccccc1)c1ccccc1` as the compound, how does the “activity change” value read?
A: -5.6% [at 35.3 µM, hits give high values] (inactive)

Q: For `CCCN(CCCl)c1c([N+](=O)[O-])cc(C(F)(F)F)cc1[N+](=O)[O-]`, which “activity change” value is on record?
A: -10.6% (inactive)

Q: For `CCCCCCCCCC(=O)O[C@H]1CC[C@H]2[C@@H]3CCC4=CC(=O)CC[C@@H]4[C@H]3CC[C@]12C`, which “activity change” value is on record?
A: 0.552% [at 35.3 µM, hits give high values] (inactive)

Q: Which “activity change” value does the source give for `N#Cc1cc(I)c(O)c(I)c1` here?
A: -0.067% (inactive)

Source: PubChem BioAssay (Tox21)
